The list is not random: actives were taken first. Their share in the collection is about 2.3%.
M1 ag parental = nonselective activator or artifact in parental CHO-K1 cells | Fluo-8 calcium fluorescence; scaled to maximal ATP response, vehicle zero | actives 0.48% (n = 360,000) | activation, % at 3 µM; in the data active = activation above about 15%;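 note: untransfected CHO-K1 host cells lacking M1 receptor as counterscreen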
CHRM1 agonist = agonists of human M1 muscarinic receptor | CHO-K1 hM1, Fluo-8 calcium fluorescence, agonist mode; 0% DMSO, 100% acetylcholine EC100 | activation, % at 3 µM | actives 0.33% (n = 360,000) | AID 588814;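 active = activation above the run's mean compound activation plus 3 SD, cut at about 16% in these data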;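 note: peak over basal fluorescence ratio within a 140 s kinetic read after compound addition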
Target sequence (P11229 whole entry, looked up): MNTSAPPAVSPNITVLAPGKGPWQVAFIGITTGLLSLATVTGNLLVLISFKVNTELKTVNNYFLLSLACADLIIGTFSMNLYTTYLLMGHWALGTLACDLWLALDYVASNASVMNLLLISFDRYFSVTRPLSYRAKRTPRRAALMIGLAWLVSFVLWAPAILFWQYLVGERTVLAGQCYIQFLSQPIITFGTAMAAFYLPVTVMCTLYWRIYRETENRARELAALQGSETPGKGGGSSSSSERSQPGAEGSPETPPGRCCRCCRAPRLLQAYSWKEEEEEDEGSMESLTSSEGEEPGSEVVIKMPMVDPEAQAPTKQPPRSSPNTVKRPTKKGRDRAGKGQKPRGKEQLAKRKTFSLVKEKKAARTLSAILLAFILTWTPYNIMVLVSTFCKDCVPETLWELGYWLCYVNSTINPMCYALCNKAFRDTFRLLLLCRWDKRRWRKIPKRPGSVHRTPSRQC
CHO-K1 Ca antag = counter-screen for M1 antagonists: effect in parental CHO-K1 cells | ATP-induced calcium, Fluo-8 fluorescence | inhibition, % at 3 µM | actives 0.6% (n = 360,000);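 active = inhibition above a per-plate cutoff, the plate's mean sample inhibition plus 3 SD, cut at about 24% in these data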;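 note: 0% = DMSO plus EC80 ATP and 100% = DMSO alone without ATP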
CHRM1 PAM = human CHRM1 positive allosteric modulation; P11229; CHO-K1 hM1, Fluo-8 calcium fluorescence, ACh EC20; 0% = ACh EC20, 100% = maximal ACh; activation, % at 3 µM; actives 0.088% (n = 360,000); in the data active = activation above about 19%, passing the limit was not always enough
CHRM1 antagonist = human CHRM1 antagonism. CHO-K1 hM1, Fluo-8 calcium fluorescence, ACh EC80 antagonist. inhibition, % at 3 µM. actives 1.3% (n = 360,000). AID 588852;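 active = percent inhibition above its own plate's cutoff, namely the mean of that plate's compound wells plus 3 SD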;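 note: peak over basal fluorescence ratio during 140 s after agonist addition; 0% = ACh EC80 plus DMSO and 100% = DMSO alone without agonist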
CHO-K1 Ca PAM = M1 PAM counterscreen hit in parental CHO-K1 cells; actives 0.02% (n = 360,000); ATP EC20, Fluo-8 calcium fluorescence; 0% at ATP EC20, 100% at ATP max; AID 602247; activation, % at 3 µM;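 active = activation above the run cutoff, the mean activation of all test compounds plus 3 SD, cut at about 40% in these data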;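 note: peak over basal fluorescence ratio in a 140 s read after ATP addition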
Starred values were filed as active, the others as inactive; nt = not tested or not shown.

SMILES	M1 ag parental	CHRM1 agonist	CHO-K1 Ca antag	CHRM1 PAM	CHRM1 antagonist	CHO-K1 Ca PAM
O=C(NCCO)N1c2ccccc2Sc2ccccc21	0.9	-5.0	-2.0	8.1	-10.3	10.2
Nc1c(C(=O)NCc2ccccc2)nnn1Cc1ccccc1	0.3	12.1	-2.4	4.8	18.9	-0.6
Cc1cccc(C)c1-n1nnnc1C1(C)CCC(=O)N1C1CC1 (stereo not drawn)	0.0	nt	2.9	nt	nt	5.7
O=C(c1cc(COc2ccc3ncccc3c2)on1)N1CCCC(O)C1 (stereo not drawn)	10.5	-1.2	-3.0	-0.8	2.2	9.7
Cc1ccc(S(=O)(=O)NCCC(=O)N2CCN(c3cccc(Cl)c3)CC2)cc1C	6.1	-0.7	-6.7	6.0	-10.7	4.2
Cc1ccc(C#CC[N+]2(CC#Cc3ccc(C)cc3)CCCCC2)cc1	0.3	-9.7	6.5	-27.4	48.0*	-0.4
CCOC(=O)C1(C)CCCCCN1C(=O)c1ccc(OC)cc1 (stereo not drawn)	0.1	-2.7	24.7*	-4.0	10.1	-14.2
c1ccc(-c2ccccc2OCCCCN2CCCCCC2)cc1	3.8	-9.5	-1.7	-26.3	35.2*	15.1
O=[N+]([O-])c1cc(-c2ccn[nH]2)ccc1Cl	1.9	-9.3	-6.5	9.6	-7.1	20.9
O=C1/C(=C\c2cccc([N+](=O)[O-])c2O)SC(=S)N1Cc1ccccc1	0.6	0.3	-8.8	8.2	-7.5	-20.5
Cc1cc(O)ccc1-c1cc(C(=O)NCc2ccc(F)cc2)[nH]n1	8.2	25.1*	-11.0	-3.3	3.2	-2.6
CN1CCN(S(=O)(=O)c2ccc(N3CCc4ccccc4C3)nc2)CC1	-0.2	-13.3	-3.5	9.4	-7.3	16.3
Cc1ccc(C(=O)N=c2sccn2C)o1	0.3	-2.3	-0.2	5.5	-9.8	-6.2
Cc1c(-n2c(-c3ccccc3)nc3ccccc3c2=O)c(=O)n(-c2ccccc2)n1C	20.6*	-4.5	2.7	-3.1	5.7	10.8
O=C(C(=Cc1ccccc1)CN1CCCCC1)c1ccccc1	0.6	-8.1	-17.9	-26.6	39.4*	28.0
O=C(Nc1ccccc1Cl)c1ccc2c(=O)n3c(nc2c1)CCC3	1.3	-1.5	-21.4	2.2	0.6	15.8
COc1ccc(-c2cc(C(=O)N(C)Cc3nc4ccccc4c(=O)[nH]3)c3ccccc3n2)cc1OC	5.2	0.5	-5.5	-12.1	32.6*	12.5
Oc1ccccc1C1=NC(c2ccccc2)NC(c2ccccc2)C1 (stereo not drawn)	0.2	-2.9	25.9*	-8.9	14.6	-15.9
COc1ccc(C(CNc2ccc(S(=O)(=O)N3CCCC3)cc2[N+](=O)[O-])N2CCCC2)cc1 (stereo not drawn)	1.9	-9.9	6.1	-28.2	74.7*	11.4
CN(C)c1nc(N(C)C)nc(N2CCCCC2)n1	-0.4	-5.0	11.6	-1.1	21.5*	-3.9
CC1=C(C(=O)N(C)C)CC(CC(=O)NC(c2ccccc2)c2ccccc2)C(=O)N1CCC1=CCCCC1 (stereo not drawn)	0.2	-2.6	-14.3	0.4	0.5	-2.2
CC(=NNC(=O)c1ccncc1)c1ccc2ccccc2c1O	68.8*	70.4*	15.5	-26.8	28.8	-20.4
COc1ccccc1-c1cccc(-c2nc(C(=O)Nc3nccs3)cc3c2[C@H](CCO)N(C(C)=O)C3)c1	5.4	nt	-14.7	nt	nt	3.5
CC(C)C[C@H]1CN(CCCC[C@H]2CNC(=O)C(=O)N2CC2CCCCC2)C(=O)C(=O)N1CCc1ccc(O)cc1	0.3	nt	-8.6	nt	nt	9.0
Cn1c(/C(C#N)=C/c2cccc(O)c2)nc2ccccc21	0.3	-5.2	-0.6	18.3	-17.4	12.0
SMILES	M1 ag parental	CHRM1 agonist	CHO-K1 Ca antag	CHRM1 PAM	CHRM1 antagonist	CHO-K1 Ca PAM
CCN=C1SC(CC(=O)Nc2ccc(C(F)(F)F)cc2)C(=O)N1CC (stereo not drawn)	10.2	-0.7	17.0	-23.1	33.2*	-4.9
Cc1ccccc1C(=O)OC1CCN(C)CC1	2.6	-8.6	-3.0	-20.5	35.4*	11.6
O=S1(=O)CCC(NC(=S)Nc2ccc3ccccc3c2)C1 (stereo not drawn)	1.0	-1.6	-6.9	6.2	-10.1	-5.2
CN(C)CCCN(C(=O)c1ccco1)c1nc2c(F)cccc2s1	0.5	6.5	-7.9	-14.7	47.2*	-2.5
CC(C)C(c1nnnn1Cc1cccs1)N1CCN(C(=O)c2ccco2)CC1 (stereo not drawn)	3.1	-5.8	-1.6	2.8	7.2	15.3
CCOc1ccc2[nH]c(=O)c(C(c3nnnn3C3CCCCC3)N3CCN(CC)CC3)cc2c1 (stereo not drawn)	3.2	-6.4	-2.9	-20.3	22.1*	20.4
CC(C)NC(=O)c1ccc2c(=O)n(C3CCCC3)c(=S)[nH]c2c1	0.2	-4.2	4.1	9.5	-7.0	3.0
Cc1ccc(-c2[nH]ncc2/C=N/n2c(COc3ccccc3)nc3ccccc3c2=O)cc1	5.0	-6.9	19.1	-14.7	29.4*	-12.1
O=C(Nc1ccccc1Cl)N1CCN(c2ccc3nnc(-c4ccc(F)cc4)n3n2)CC1	0.4	-13.2	-16.4	-1.7	-2.6	6.6
CCN(CC)CC#CCC1(O)c2ccccc2-c2ccccc21	1.0	-10.2	-13.2	-24.4	25.8*	5.6
O=C(COC(=O)c1cc([N+](=O)[O-])ccc1NCCO)Nc1ccc2c(c1)OCO2	1.6	-2.8	1.3	5.2	-2.9	6.7
O=C(NNC(=O)C1CC(=O)N(c2ccc3c(c2)OCCO3)C1)c1ccc(F)cc1 (stereo not drawn)	-0.2	4.3	27.1*	10.8	-3.8	-35.6
N#Cc1ccc(COC(=O)CCc2c[nH]c3ccccc23)cc1	0.3	5.9	5.9	13.8	-5.0	2.5
Cc1ccc(-c2c(C(=O)N/N=C/c3ccc(OC(C)C)cc3)nnn2-c2nonc2N)cc1	14.5	10.7	-7.7	14.8	0.1	18.0
COc1ccccc1NC(=O)C(=O)NCc1ccncc1	-0.2	-2.4	25.3*	9.8	2.4	-13.7
Cc1cc(C)c(S(=O)(=O)Cc2ccccc2)c(=O)[nH]1	-0.3	-0.8	24.6*	8.6	4.0	-15.9
O=[N+]([O-])c1cccc(C(O)C23CN4CN(CN(C4)C2)C3)c1 (stereo not drawn)	-0.1	-4.0	10.3	11.2	2.0	-18.9
Cc1cc(C)n2nc(C(F)(F)F)c(-c3ccccc3)c2n1	-1.0	-5.6	-17.7	4.2	-10.7	17.9
Cc1ccc(C2CC(=O)c3cnc(N4CCN(c5ccccc5)CC4)nc3C2)cc1 (stereo not drawn)	2.3	-4.6	-3.1	5.8	0.2	18.3
Cc1ccc(N=C2C(=O)Nc3ccc(C)c(Br)c32)cc1	0.7	-4.3	-9.3	1.8	1.3	5.0
Cc1ccc(S(=O)(=O)n2c(N)nc3ccccc32)cc1	2.3	-8.5	-19.6	-27.0	98.0*	15.9

Screening results as filed in PubChem BioAssay.
